{"source": "PubChem BioAssay (NCATS)", "note": "Results filed as inconclusive are left out. Active and inactive are the calls of the source. Calls follow the shape of the dose curve; as a rule, active = well fitted curve in the direction sought with a large enough effect in the signal ratio, with a control signal flat (not every such curve was filed as active); inconclusive = small, poorly fitted or top-dose-only effect, or effect the other way, or a change in a side signal; inactive = no such curve, though single readings can be large or run the other way; the % refers to the signal ratio."}
{"target": "Peroxisome proliferator-activated receptor gamma (Homo sapiens) (UniProt P37231)", "sequence (P37231 whole entry, looked up)": "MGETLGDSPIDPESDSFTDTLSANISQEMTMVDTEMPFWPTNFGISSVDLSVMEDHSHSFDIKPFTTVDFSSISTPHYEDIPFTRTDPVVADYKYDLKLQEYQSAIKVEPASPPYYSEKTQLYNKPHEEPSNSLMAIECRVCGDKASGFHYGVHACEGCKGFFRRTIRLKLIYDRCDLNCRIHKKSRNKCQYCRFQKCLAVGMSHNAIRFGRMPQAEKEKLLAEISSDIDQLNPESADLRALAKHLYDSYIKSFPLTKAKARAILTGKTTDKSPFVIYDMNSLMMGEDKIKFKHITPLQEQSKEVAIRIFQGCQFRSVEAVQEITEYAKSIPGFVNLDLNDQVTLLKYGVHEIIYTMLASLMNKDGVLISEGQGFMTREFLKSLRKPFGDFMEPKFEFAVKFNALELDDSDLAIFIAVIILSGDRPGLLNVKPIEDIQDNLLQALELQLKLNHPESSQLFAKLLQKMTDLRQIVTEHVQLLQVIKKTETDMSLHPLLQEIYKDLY", "assay": "qHTS assay for small molecule agonists of peroxisome proliferator-activated receptor gamma signaling (AID 588536)", "settings": "HEK293 PPARg-UAS-bla, beta-lactamase ratio, 16 h, percent of rosiglitazone response, DMSO as zero; series mostly up to 76.7 µM", "source_text": "NIH Chemical Genomics Center [NCGC] U.S. Environmental Protection Agency [EPA] National Institutes of Environmental Health Sciences [NIEHS] National Toxicology Program [NTP] NCGC Assay Overview The Peroxisome proliferator-activated receptors (PPARs) are lipid-activated transcription factors of the nuclear receptor superfamily with three distinct subtypes namely PPAR alpha, PPAR delta (also called PPAR beta) and PPAR gamma. All these subtypes heterodimerizes with Retinoid X receptor (RXR) and these heterodimers regulate transcription of various genes. PPAR-gamma (glitazone receptor) agonists have been used in the treatment of type 2 diabetes and dyslipidaemia. It is involved in the regulation of glucose and lipid metabolism. PPAR-gamma activates certain genes like Paraoxonase 1 which is responsible for hydrolyzing organophosphates. PPAR-gamma agonists may also be therapeutically important in the treatment of coronary artery disease, obesity and cancer and atherosclerosis.\nNCGC Assay Protocol Summary Using a beta-lactamase reporter-gene under control of Peroxisome Proliferator-Activated-gamma (PPAR-gamma) response element, a cell-based assay [GeneBLAzer PPAR-gamma-UAS-bla assay developed by Invitrogen] was used to measure PPAR-gamma ligands signaling. GeneBLAzer PPAR-gamma-UAS-bla-HEK293 cells were used with assay medium containing 1% charcoal/dextran treated FBS. The assay was performed in clear bottom black Greiner 1536-well plates. Rosiglitazone was used in the screen as the positive control. Library compounds were measured for their ability to stimulate the reporter gene activity. Compounds were screened in a titration series in 1536-well format. The fluorescence intensity (405 nm excitation, 460/530 nm emission) was measured using an EnVision plate reader. Data was normalized relative to Rosiglitazone control (2 uM, 100%), and DMSO only wells (basal, 0%). Concentration-response titration points for each compound were fitted to the Hill equation yielding concentrations of half-maximal stimulation (EC50) and maximal response (efficacy) values. qHTS protocol for PPAR-gamma beta-lactamase assay in agonist mode [Step] [Parameter] [Value] [Description] 1. Reagent; 6 uL; 3000 cells/well 2. Incubation; 37 C for 6 - 6.5 hrs 3. Compounds; 23 nL; 0.59 nM to 92 uM 4. Controls (Rosiglitazone); 23 nL, - One column with dose response, start 19 uM, 1:3 dilutions in duplicates - Final concentrations of 2 uM and 0.5 uM in two columns 5. Incubation; 37 C for 16 hrs 6. Detection reagent; 1 uL of CCF4-dye 7. Incubation; RT for 2 hrs 8. Detection; Fluorescence; Envision plate reader"}
{"smiles": "C=C(C)C(=O)OCC(CC)(COC(=O)C(=C)C)COC(=O)C(=C)C", "outcome": "inactive"}
{"smiles": "C[Si]1(C)N[Si](C)(C)N[Si](C)(C)N1", "outcome": "inactive"}
{"smiles": "Cc1c(Cl)cccc1Cl", "outcome": "inactive"}
{"smiles": "C[Si](Cl)(Cl)[Si](C)(Cl)Cl", "outcome": "inactive"}
{"smiles": "C=CCOc1nc(OCC=C)nc(OCC=C)n1", "outcome": "inactive"}
{"smiles": "CCCCCCCC/C=C\\CCCCCCCCCCCCC", "outcome": "inactive"}
{"smiles": "CC(Cl)(Cl)C(=O)OCCOc1cc(Cl)c(Cl)cc1Cl", "outcome": "inactive"}
{"smiles": "CCCCCCCC[Si](OCC)(OCC)OCC", "outcome": "inactive"}
{"smiles": "COC(=O)c1ccc(C(=O)OC)cc1", "outcome": "inactive"}
{"smiles": "C=CC(=O)OCCOc1ccccc1", "outcome": "inactive"}
{"smiles": "C[Si](Cl)(Cl)c1ccccc1", "outcome": "inactive"}
{"smiles": "CCCCOCC(C)OCC(C)O", "note": "(stereo not given)", "outcome": "inactive"}
{"smiles": "C[C@]12CCC(=O)C=C1CC[C@@H]1[C@@H]2[C@@H](O)C[C@]2(C=O)[C@@H](C(=O)CO)CC[C@@H]12", "outcome": "inactive"}
{"smiles": "CCCCCCCCCCCCN", "outcome": "inactive"}
{"smiles": "CCCCCCCCCCCCCCO", "outcome": "inactive"}
{"smiles": "CCN(Cc1c(F)cccc1Cl)c1c([N+](=O)[O-])cc(C(F)(F)F)cc1[N+](=O)[O-]", "outcome": "inactive"}
{"smiles": "CCCCC/C=C\\C/C=C\\CCCCCCCC(=O)OC", "outcome": "inactive"}
{"smiles": "CC(C)(C)[C@H](O)[C@H](Cc1ccc(Cl)cc1)n1cncn1", "outcome": "inactive"}
{"smiles": "CCCCC(CC)COC(C)=O", "note": "(stereo not given)", "outcome": "inactive"}
{"smiles": "FC(F)(F)c1ccc(Cl)c(Cl)c1", "outcome": "inactive"}
{"smiles": "C=C(C)C(=O)OCC[N+](C)(C)C", "outcome": "inactive"}
{"smiles": "CC1(C)C(=O)N(Br)C(=O)N1Cl", "outcome": "inactive"}
{"smiles": "BrC1CCC(Br)C(Br)CCC(Br)C(Br)CCC1Br", "note": "(stereo not given)", "outcome": "inactive"}
{"smiles": "COC(OC)(C(=O)c1ccccc1)c1ccccc1", "outcome": "inactive"}
{"smiles": "C=C(C)C(=O)OCCCCCCCCCCCCCCCC", "outcome": "inactive"}
{"smiles": "CCCCOCCOCCOC(C)=O", "outcome": "inactive"}
{"smiles": "CCCCCCCC/C=C\\CCCCCCCC(=O)OC", "outcome": "inactive"}
{"smiles": "Cc1cc(C)c(N)c(Cl)c1", "outcome": "inactive"}
{"smiles": "CC(C)Cc1c(C(=O)O)c(C(F)F)nc(C(F)(F)F)c1C1=NCCS1", "outcome": "inactive"}
{"smiles": "CCCCCCCCCCCCCCN(C)C", "outcome": "inactive"}
{"smiles": "S=C(S)NCCNC(=S)S", "outcome": "inactive"}
{"smiles": "S=C([S-])NCCNC(=S)[S-].[Mn+2]", "outcome": "inactive"}
{"smiles": "CCCCOC(=O)[C@@H](C)Oc1ccc(Oc2ccc(C(F)(F)F)cn2)cc1", "outcome": "inactive"}
{"smiles": "COc1ccccc1NC(=O)CC(C)=O", "outcome": "inactive"}
{"smiles": "O=C(Cl)c1cccc(C(=O)Cl)c1", "outcome": "inactive"}
{"smiles": "CN(C)Cc1cc(CN(C)C)c(O)c(CN(C)C)c1", "outcome": "inactive"}
{"smiles": "O=C(O)c1ccc(C(=O)O)c(C(=O)O)c1", "outcome": "inactive"}
{"smiles": "Cn1c(=O)[nH]c(=O)n(C2CCCCC2)c1=O", "outcome": "inactive"}
{"smiles": "O=c1[nH]c(=O)c2[nH]cnc2[nH]1", "outcome": "inactive"}
{"smiles": "O=C1CCC(C2CCCCC2)CC1", "outcome": "inactive"}
